According to ChEMBL document CHEMBL1157539, “Thousands of chemical starting points for antimalarial lead identification” (Nature, 2010):

Legend:
Format in all cases: functional
[1] = test system: Plasmodium falciparum; assay: GSK_TCMDC: Inhibition of Plasmodium falciparum 3D7 in whole red blood cells, using parasite LDH activity as an index of growth. Test compounds present at 2uM
[2] = test system: Plasmodium falciparum; assay: GSK_TCMDC: Inhibition of Plasmodium falciparum Dd2 in whole red blood cells, using parasite LDH activity as an index of growth. Test compounds present at 2uM
[3] = test system: HepG2; assay: GSK_TCMDC: Percent inhibition of human HepG2 cell line. Test compounds present at 10uM.

Row | SMILES | Inhibition [1] [%] | Inhibition [2] [%] | Inhibition [3] [%]
1 | CC(=O)Nc1ccc(S(=O)(=O)Nc2c(C)cc(Cc3cnc(N)nc3N)cc2C)cc1 | 94 | 0 | 6
2 | CCOc1ccccc1CNc1nccc(NCCc2cn(C)c3ccccc23)n1 | 98 | 62 | 27
3 | COc1ccc2[nH]ccc(=NN=Cc3ccc(Cl)cc3)c2c1 | 100 | 72 | 9
4 | Cc1cc(N(CCN2CCCCC2)CCN2CCCCC2)nc(Nc2ccc(Cl)cc2)n1.Cl | 100 | 79 | 19
5 | CC(=O)Nc1ccc(COc2ccc(Nc3ccnc4cc(-c5ccccn5)ccc34)cc2)cc1.Cl | 99 | 94 | 99
6 | O=C(Nc1ccc2c(c1)CCC2)c1ccc(CN2CCCN(Cc3cccc(O)c3)CC2)cc1.O=C(O)C(F)(F)F | 88 | 46 | 45
7 | CCN1CCN(Cc2ccc(NC(=O)c3cc4ccc5cccnc5c4[nH]3)cc2)CC1 | 100 | 97 | 0
8 | Cc1ccc(O)cc1Nc1c(C(N)=O)cnc2ccc(-c3cncs3)cc12 | 100 | 99 | 21
9 | CC1CN(Cc2cccc(F)c2)CCN1c1ccc(NC(=O)c2ccc(F)cc2)cc1.O=C(O)C(F)(F)F (stereo not drawn) | 96 | 92 | 0
10 | COc1ccc(-c2ccccc2OCCCNc2nc(NCCc3ccc(O)cc3)nc(N3CCNCC3)n2)cc1.O=C(O)C(F)(F)F | 99 | 3 | 36
11 | Cc1ccccc1C1CCN(C2CCC(NC(=O)/C=C/c3cc(F)cc(F)c3)CC2)CC1 (stereo not drawn) | 99 | 33 | 53
